G9a inh: G9a (human) methyltransferase inhibition; hit rate 8.8% among 350,000; G9a H3K9 monomethylation, AlphaScreen, 2 h; Q96KQ7; Potency, µM (series often up to 102 µM), for the others: top-dose activity, negative = inhibition, usual class: inhibitors; note: potency is the fitted concentration of half-maximal effect; % is set by controls: 0 for no effect and ±100 for the full control effect; nearly all actives have a fitted effect of over 75% in size
Target sequence (Q96KQ7 913-1193 limits assumed): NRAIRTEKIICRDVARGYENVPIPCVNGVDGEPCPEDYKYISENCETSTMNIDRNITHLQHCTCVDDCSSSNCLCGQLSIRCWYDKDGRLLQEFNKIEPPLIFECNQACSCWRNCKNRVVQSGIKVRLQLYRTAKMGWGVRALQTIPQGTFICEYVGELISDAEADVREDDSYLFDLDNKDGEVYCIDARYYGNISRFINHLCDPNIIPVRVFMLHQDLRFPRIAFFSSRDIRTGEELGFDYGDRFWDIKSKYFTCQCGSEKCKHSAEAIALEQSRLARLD
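Readings reflect AlphaScreen signal from monomethyl-H3K9 antibody detection. HMT at 20 nM; substrate b-H3K9 500 nM; cofactor SAM 20 uM; 2 h RT reaction; compounds tested as titrations in qHTS with 15 min preincubation.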
Six1-Eya2 inh: inhibitors of human Six1/Eya2 interaction | Q15475+O00167 | AlphaScreen GST-Six1/His-Eya2 binding, biochemical; active compounds read low | activity change, % (concentration not given with the values) | hit rate 0.56% among 360,000 | AID 651725; in the data active = activity change below about -65%; inconclusive = mostly about -30% to -63%; note: % is set by controls: 0 for no effect and ±100 for the full control effect
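AlphaScreen with GST-Six1 and His-Eya2 (5X mix: 250 nM and 500 nM), glutathione donor and nickel acceptor beads; buffer 50 mM Tris pH 8.0, 300 mM NaCl, 1 mM TCEP; 1 h at 37 C in the dark.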
BAZ2B block: inhibitors of human BAZ2B bromodomain; AlphaScreen BAZ2B-H3K14Ac peptide displacement; Potency, µM (doses to about 114 µM), without a hit: at the top dose activity change, negative = inhibition, usual class: inhibitors; hit rate 4.4% among 360,000; note: potency is the fitted concentration of half-maximal effect; % is set by controls: 0 for no effect and ±100 for the full control effect; nearly all actives have a fitted effect of over 60% in size
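In this displacement format the biotinylated H3(5-23) peptide acetylated at Lys14 serves as ligand at 50 nM, with BAZ2B at 50 nM in PBS pH 7.4 containing 0.01% Tween-20. Donor and acceptor beads are 10 ug/mL final.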
HP1b binding inh: inhibitors of HP1-beta chromodomain binding to methylated histone tails; Potency, µM (highest dose often 114 µM), without a hit: at the top dose activity change, negative = inhibition, most hits filed as inhibitors; AID 540317; hit rate 0.56% among 390,000; P83916; AlphaScreen HP1-beta / biotin-H3K9me3 peptide binding; note: potency is the fitted concentration of half-maximal effect; nearly all actives have a fitted effect of over 70% in size
Target sequence (P83916 whole entry, looked up): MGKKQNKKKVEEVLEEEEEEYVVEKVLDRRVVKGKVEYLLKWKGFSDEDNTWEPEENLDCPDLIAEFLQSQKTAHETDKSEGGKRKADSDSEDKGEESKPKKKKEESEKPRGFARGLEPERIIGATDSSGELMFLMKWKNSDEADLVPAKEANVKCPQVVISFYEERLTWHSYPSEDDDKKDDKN
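AlphaScreen: HP1-beta (50 nM) preformed 30 min with biotin-H3(1-18)K9me3 peptide (50 nM) in PBS pH 7.4, 0.01% Tween-20. Compound added for 30 min at RT, then streptavidin donor/nickel chelate acceptor beads (10 ug/mL) for 30 min.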
CtBP-E1A inh: inhibitors of CtBP/E1A interaction. hit rate 0.49% among 340,000. activity change, % (no concentration beside the values). AlphaScreen GST-E1A/His-CtBP binding, 1536-well; active compounds read low; in the data active = activity change below about -65%; inconclusive = mostly about -30% to -63%; note: % is set by controls: 0 for no effect and ±100 for the full control effect
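Steps: dispense buffer (Tris pH 8.0, NaCl 300 mM, TCEP 1 mM, BSA, Tween 20); add 5X protein mix (GST-E1A, His-CtBP, 125 nM each); pin 23 nL compound; 2 h at 37 °C, dark; add 5X beads (50 ug/mL); 1 h; read.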
JMJD2A Tudor inh: inhibitors of human JMJD2A Tudor domain. O75164. hit rate 4.4% among 390,000. Potency, µM (series often up to 114 µM), without a hit: top-dose activity change, negative = inhibition, usual class: inhibitors. AlphaScreen JMJD2A-Tudor / H3K4me3 peptide binding; note: potency is the fitted concentration of half-maximal effect; % is set by controls: 0 for no effect and ±100 for the full control effect; nearly all actives have a fitted effect of over 50% in size
* hit, by the source's call; ? = inconclusive; · = no result given; ! = not confirmed by another sample; [ ] = dose if it differs, or a comment. A selection: hits, their analogues and other compounds. The true share with any hit is near 10%. Unless noted, calls come from the whole dose curve; as a rule, active = well fitted inhibition curve with a large enough effect; inconclusive = small, poorly fitted or top-dose-only effect; inactive = no such curve, though single readings can be large or run the other way.

SMILES	G9a inh	Six1-Eya2 inh	BAZ2B block	HP1b binding inh	CtBP-E1A inh	JMJD2A Tudor inh
CCc1cccc2c(-c3ccccc3)nc(SCC(=O)Nc3ccccc3OC)nc12	19%[59 µM]	·	-1%	64%	·	-19%
COc1cc(C2C(C(=O)Nc3ccccc3C)=C(C)Nc3nc(SCc4cc(C)ccc4C)nn32)ccc1O (configuration not stated)	3%[59 µM]	·	-3%	19%	·	-6%
CCOc1ccc(-c2cc3nc(C4CCN(C(=O)OC(C)(C)C)CC4)c(C(=O)Nc4ccc(C)cc4C)cn3n2)cc1	-2%[59 µM]	·	1%	45%	·	-12%
CN1C(=O)c2ccccc2Sc2ccc(C(=O)O)cc21	13%	3	8%	21%	5	2%
Nn1c(Nc2ccccc2)nc2sc3c(c2c1=O)CCCC3	-8%	8	-15%	-10%	3	-28%
CCOc1ccc(NC(=O)CCS(=O)(=O)c2ccc(Br)cc2)cc1	45µM*	-24	35µM*!	20µM*	·	18µM*
CCN(CC)C(=O)Oc1ccc2c(c1)O/C(=C\c1ccco1)C2=O	25µM*	-5	40µM*	-19%	-1	?
Cc1ccc(C2C=C(c3ccc(Cl)cc3)Nc3nc(NC(=O)c4ccco4)nn32)cc1 (configuration not stated)	32µM*	·	50µM*	34%	·	79µM*
Cc1ccc(C2C(/C=C3/SC(=S)NC3=O)=C(c3cccs3)Oc3ccccc32)cc1 (configuration not stated)	32µM*	-24	25µM*	?	-5	35µM*
CCc1cc2c(cc3c(=O)n(CC(=O)N4CCC(C)CC4)nc(CC)n32)s1	-40%[59 µM]	·	-15%	19%	·	-14%
CCOc1ccc(C(=O)N(Cc2nc(-c3cccc(C)c3)no2)C(C)C)cc1	55%[59 µM]	·	75%	90%	·	3%
c1cc2c(cc1NC1CCCCCC1)OCO2	7.9µM*	-13	40µM*	?	-4	50µM*
COc1ccccc1-c1n[nH]c(=S)o1	?	5	6%	7%	5	-5%[11.4 µM]
O=C(Nc1cnc2ccccc2c1)c1cccnc1	-13%	-7	6%	56%	23	-8%
O=C(COc1ccc2ccccc2c1)N1CCN(C(=O)c2ccco2)CC1	-37%	2	13%	5%	-12	-10%
c1ccc(Oc2cccc(OCCCCN3CCCC3)c2)cc1	?	-1	56µM*	-28%	-12	35µM*
Cn1nc(C(=O)Nc2nc3ccccc3[nH]2)ccc1=O	32µM*	-6	?	19%	-21	-35%
O=C(NCc1ccc(Cl)cc1)C1CCN(S(=O)(=O)c2cc([N+](=O)[O-])ccc2Cl)CC1	45µM*	-14	9%	18%	·	3%
C#CCn1cc(/C=N/NC(=O)COc2cccc3cccnc23)c2ccccc21	3.2µM*	-6	?	13%	2	?
Cc1ccc(OC(=O)CSc2nnc(CNC(=O)c3ccccc3)o2)cc1	?	·	5%	39%	·	-11%
CCOC(=O)C1=C(N)Oc2cc(O)ccc2C1c1ccc([N+](=O)[O-])cc1 (configuration not stated)	40µM*	-4	?	-19%	-5	50µM*
COC(=O)c1c(-c2cccs2)csc1NC(=O)c1cc(OC)c(OC)c(OC)c1	?	·	?	?	·	89µM*
Cc1cccc(N2CCN(CCCNC(=O)c3nnc(Cc4c(F)cccc4Cl)o3)CC2C)c1 (configuration not stated)	-33%[59 µM]	·	?	-13%	·	?
CCOc1cc(C(=O)Nc2ccc(-c3nc4cc(Cl)ccc4o3)cc2)cc(OCC)c1OCC	7%[59 µM]	·	2%	23%	·	1%
O=C(CSc1nccn1Cc1ccccc1)NCc1ccco1	?	·	?	9%[57 µM]	·	?

Screening results (PubChem)
